Reference: PubChem BioAssay (NCI)
The panel holds about 83,000 compounds, 20% with a hit somewhere; the sample as a whole holds those more often.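 Note: values are percent growth. 100 is the growth of untreated cells, values between 100 and 0 indicate rising inhibition; between -100 and 0 indicates cell death.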 Unmarked numbers belong to inactive results. The source made the active and inactive calls. Rule for the calls: active = growth percent below 10; inactive = the rest.

What was measured:
Experiment in all cases: NCI-60 one-dose screen, 48 h (100 = growth as untreated, 0 = no growth, -100 = all killed)
Conditions in all cases: 10 µM unless noted
DU-145 prostate = tested on: DU-145 prostate
K-562 leukemia = tested on: K-562 leukemia
MALME-3M melanoma = tested on: MALME-3M melanoma
MDA-MB-231 breast = tested on: MDA-MB-231 breast
RXF 393 renal = tested on: RXF 393 renal
SF-268 CNS = tested on: SF-268 CNS
SF-295 CNS = tested on: SF-295 CNS
SF-539 CNS = tested on: SF-539 CNS
UACC-257 melanoma = tested on: UACC-257 melanoma
M14 melanoma = tested on: M14 melanoma
HCT-15 colon = tested on: HCT-15 colon
HT29 colon = tested on: HT29 colon
SNB-75 CNS = tested on: SNB-75 CNS
SNB-19 CNS = tested on: SNB-19 CNS
U251 CNS = tested on: U251 CNS
PC-3 prostate = tested on: PC-3 prostate
SK-MEL-5 melanoma = tested on: SK-MEL-5 melanoma
UACC-62 melanoma = tested on: UACC-62 melanoma
LOX IMVI melanoma = tested on: LOX IMVI melanoma
SK-MEL-28 melanoma = tested on: SK-MEL-28 melanoma

| SMILES | growth (DU-145 prostate) | growth (K-562 leukemia) | growth (MALME-3M melanoma) | growth (MDA-MB-231 breast) | growth (RXF 393 renal) | growth (SF-268 CNS) [%] | growth (SF-295 CNS) | growth (SF-539 CNS) | growth (UACC-257 melanoma) | growth (M14 melanoma) | growth (HCT-15 colon) | growth (HT29 colon) | growth (SNB-75 CNS) | growth (SNB-19 CNS) | growth (U251 CNS) | growth (PC-3 prostate) | growth (SK-MEL-5 melanoma) | growth (UACC-62 melanoma) | growth (LOX IMVI melanoma) | growth (SK-MEL-28 melanoma) |
| --- | --- | --- | --- | --- | --- | --- | --- | --- | --- | --- | --- | --- | --- | --- | --- | --- | --- | --- | --- | --- |
| CCOC(=O)NC1=NCC(C)(C)S1 | 107% | 88.4% | 103% | 101% | 111% | 97.8 | 98.7% | 110% | 103% | 103% | 104% | 91.3% | 91.2% | 98.1% | 101% | 93.6% | 98.3% | 93.6% | 94.4% | 99.9% |
| CC(=O)/C(=C/c1ccc(-c2ccccc2)cc1)C(=O)c1ccccc1 | 87.1% | 64.2% | 89.3% | 92.5% | 90.6% | 85.9 | 92.3% | 85.1% | 80.2% | 79.8% | 66.9% | 70.2% | 79.7% | 82.3% | 61% | 63.1% | 87.3% | 80.5% | 19.5% | 96.2% |
| C/C=C(/C)C(=O)OC1C=C(CO)C(=O)C(OC(=O)C(C)(O)C(C)Cl)C1C(C)C (stereo not given) | 3.58% (active) | 1.56% (active) | -76.6% (active) | -5.1% (active) | -63.6% (active) | 10.4 | -41.4% (active) | -43.7% (active) | -19.7% (active) | -56.4% (active) | -20.7% (active) | -32.5% (active) | 20% | -1.69% (active) | -50% (active) | -24.8% (active) | -93% (active) | -77% (active) | -75.4% (active) | -48.9% (active) |
| O=P(OCCCl)(OCCCl)C(O)c1ccccc1Cl (stereo not given) | 112% | 96.6% | 96.7% | 108% | 125% | 103 | 102% | 98.1% | 137% | 105% | 99.5% | 101% | 96.7% | 107% | 113% | 103% | 112% | 106% | 104% | 113% |
| O=C(Nc1cccc(Cn2c(=O)[nH]c3ccc(Oc4ncccn4)cc3c2=O)c1)c1ccc(Cl)cc1 | 62.3% | 4.84% (active) | 41% | 53.6% | 51.4% | 56.8 | 39.4% | 59.2% | 25.9% | 57.8% | 59% | 40.3% | 50.9% | 58.5% | 63% | 46.2% | 12.6% | 53.9% | 66.5% | 69.3% |
| O=C(NCCO)C(F)(F)F | 109% | 105% | 95.6% | 107% | 108% | 102 | 95.5% | 93.5% | 99.3% | 101% | 96.9% | 104% | 101% | 94.6% | 97.1% | 103% | 115% | 102% | 103% | 111% |
| CCOC(=O)C1C(=O)C(=O)N(C(C)C)C1C(=O)OCC (stereo not given) | 113% | 108% | 92.4% | 103% | 105% | 99.3 | 98.2% | 99.8% | 86.7% | 111% | 94.1% | 98.2% | 85.9% | 97.3% | 107% | 97.8% | 103% | 96.4% | 102% | 108% |
| C#CCCCCCCC[C@@H]1OC(=O)[C@H]([C@@H](C)CC)NC(=O)[C@H]([C@@H](C)CC)NC(=O)CC(=O)[C@@H]1C | 106% | 96.5% | 92.9% | 89.9% | 104% | 91.9 | 98.9% | 97.5% | 117% | 93.9% | 98.2% | 115% | 76.1% | 97.7% | 103% | 85.9% | 101% | 88.7% | 92.1% | 108% |
| c1ccc(Nc2ccccn2)cc1 | 111% | 89.5% | 103% | 96.6% | 113% | 115 | 102% | 99.5% | 104% | 107% | 96.2% | 99.4% | 118% | 98.9% | 103% | 102% | 106% | 93.7% | 102% | 112% |
| N#Cc1c2cccnc2c2nnc3cc(Cl)c(Cl)cc3n12 | 36.4% | 5.64% (active) | 25.6% | 2.64% (active) | -3.12% (active) | 16.8 | 80.8% | 35.1% | 73.1% | 78.1% | 1.83% (active) | -50.6% (active) | -6.13% (active) | 63.1% | 26.2% | 18.4% | 86.1% | 52.5% | 21.9% | 17.6% |
| CC(C)OCC1CO1 (stereo not given) | 114% | 109% | 86.8% | 107% | 119% | 99.9 | 78.2% | 95.1% | 102% | 102% | 100% | 103% | 92.7% | 99.7% | 102% | 106% | 108% | 98.9% | 113% | 110% |
| O=C(NCCNCCO)c1cc([N+](=O)[O-])cc([N+](=O)[O-])c1O | 99.3% | 102% | 107% | 109% | 109% | 102 | 101% | 106% | 103% | 102% | 106% | 104% | 102% | 102% | 99.3% | 99.7% | 103% | 101% | 99.1% | 106% |
| CC(C)(C)C(=O)OCOP(=O)(OCOC(=O)C(C)(C)C)C1CC(O)N(O)C1=O (stereo not given) | 44.4% | 15.2% | 41.2% | 42.7% | 1.26% (active) | 13.3 | 67% | 39.3% | 63.1% | 55.6% | 34.7% | 6.67% (active) | 51.2% | 16.1% | 6.74% (active) | 58.9% | 58.4% | 9.68% (active) | 30.4% | 8.22% (active) |
| CC(C)CCCCCOC(=O)c1ccccc1SSc1ccccc1C(=O)OCCCCCC(C)C | 112% | 96.3% | 110% | 99.5% | 120% | 110 | 105% | 99.4% | 102% | 104% | 104% | 122% | 87.2% | 103% | 110% | 88.6% | 96.2% | 96.2% | 100% | 114% |
| CCCNC(=O)Oc1ccc(/C(=C(/C)Cc2ccc(OC)cc2)c2ccc(OCCN3CCCC3)cc2)cc1 | 90.1% | -11.5% (active) | 28.9% | 57.6% | 70% | 72.4 | 68.7% | 77.8% | 73.5% | -52.9% (active) | 16.9% | 0.741% (active) | 48.2% | 78.6% | 48.6% | 56.4% | 11.7% | 52.5% | 48.4% | 55.8% |
